Inhibition data for 62 compounds are collected here from PubChem BioAssay AID504329 (Southern Research Specialized Biocontainment Screening …, 2011).

Hit rate of the full screen: of about 340,000 compounds, about 1,000 (0.29%) were called active. These entries were drawn from the full list. Potency and affinity values are given separately. Values without a mark were called inactive. Cut-off read from the data, not from the text of the source: inconclusive = inhibition above about 27% without an active follow-up result; inactive = below that.

This test is described as follows: NS1A inhibition, H1N1 influenza, cell based functional assay (AID 504329). As to conditions: percent inhibition, at 12.5 µM, hits give high values.
As for `O=C(N/C=N/OCc1ccc(Cl)cc1Cl)NOCc1c(Cl)cccc1Cl`, the inhibition – broadly, the relative decrease from the control value, in per cent – was -13.6%.
For `Cc1ccc(S(=O)(=O)NCC(c2ccc3c(c2)OCO3)N2CCN(c3ccccc3)CC2)cc1` (configuration not stated), the inhibition is -19.9%.
Turning to `Cc1[nH]c(C)c(S(=O)(=O)NCc2ccccc2Cl)c1C(=O)N1CCCC1`, the inhibition was 9.96%.
Consider `c1csc(C(c2nnnn2C2CCCC2)N2CCOCC2)c1` (configuration not stated), for which the inhibition was 5.59%.
As for `O=C(CCNC(=O)c1ccccc1Cl)Nc1ccccc1N1CCCC1`, the inhibition is -8.83%.
Turning to `O=C(NCCN1CCOCC1)c1noc2c1CCc1ccccc1-2`, the inhibition was 1.97%.
As for `CCCCCN1C(=O)Cn2c(nc3ccccc3c2=O)C1C` (configuration not stated), the inhibition is 4.12%.
Under `Cc1noc(/C=C/N(C)C)c1S(=O)(=O)N1CCN(c2ccc(F)cc2)CC1` stands 4.41%; under `CC[n+]1ccccc1/C=C/c1ccc(N(C)C)cc1`, 8%; under `CN(C)c1ccc(/C=C/c2cc[n+](C)c3ccccc23)cc1`, 58.9%.
Under `COC(=O)c1ccc(CNC(=O)c2sccc2-c2ccccc2)cc1` stands 4.96%.
In the case of `COc1ccc2[nH]c3c(=O)n4c(nc3c2c1)SCC4`, the inhibition is -0.07%.
As for `CCCCc1ccc(NS(=O)(=O)c2cccc(C(=O)N3CCNC(=O)C3)c2)cc1`, the inhibition is 0.4%.
Regarding `Clc1ccc2c(NNc3ccccc3Cl)ccnc2c1`, the inhibition was 6.7%.
On to `Oc1ccc(Nc2ccnc3cc(Cl)ccc23)cc1`, for which the inhibition is 3.37%.
On to `N/C(=N\N=C\c1ccc2c(c1)OCO2)SC1CC(=O)N(c2ccc(C(=O)O)cc2)C1=O` (configuration not stated), for which the inhibition is 1.14%.
`Fc1ccc(Nc2nc(N3CCOCC3)c3ccccc3n2)cc1`: the inhibition was 4.75%.
Turning to `Cc1ccc(Nc2nc(N3CCOCC3)c3ccccc3n2)cc1`, the inhibition was 5.53%.
In the case of `CCCOc1ccc(C(=O)NCCN2CCOCC2)cc1`, the inhibition was -8.97%.
Under `O=C1C2C3CCCC3=C3CCCC3C2C(=O)N1c1ccc(F)cc1` (configuration not stated) stands -3.36%; under `CCOc1ccc(NS(=O)(=O)c2ccc(-c3cnc(C4CC4)o3)cc2)cc1`, -5.05%.
As for `CCSc1nnc(CNc2ccc(C)cc2)n1C`, the inhibition was -3.37%.
On to `Oc1ccc(/C=N/N(c2ccccc2)c2ccccc2)cc1O`, for which the inhibition is 1.06%.
`Oc1ccc(/C=N/N(Cc2ccccc2)c2ccccc2)c(O)c1O`: the inhibition is 19.2%.
`COc1ccc(CCC(=O)N(C)CC(=O)Nc2cc(C)ccc2C)cc1`: the inhibition is -11.1%.
`CC(C)OC(=O)c1cc(NC(=O)C2C3C=CC(O3)C2C(=O)O)cc(C(=O)OC(C)C)c1` (configuration not stated): the inhibition was 6.16%.
Consider `O=C1[C@H]2[C@@H](C(=O)N1c1cccc3ccccc13)C1(C(=O)c3ccccc3C1=O)N1CCC[C@@H]21`, for which the inhibition was -0.49%.
As for `COc1nc(C)nc(NC(=O)NS(=O)(=O)c2ccccc2Cl)n1`, the inhibition is -15.1%.
For `COc1cc(OC)nc(NC(=O)NS(=O)(=O)c2ccccc2Cl)n1`, the inhibition was -10.9%.
Under `C/C(=N\NC(=O)c1ccccc1)c1cccc(Br)c1` stands 3.22%; under `C/C(=N\NC(=O)c1cccc(Br)c1)c1cccnc1`, 0.75%.
As for `C/C(=N\NC(=O)c1cccc2ccccc12)c1cccs1`, the inhibition was -0.84%.
Regarding `CCc1ccc(/C(C)=N/NC(=O)c2ccccn2)cc1`, the inhibition was -11.6%.
Regarding `C/C(=N\NC(=O)c1cccc2ccccc12)c1cccnc1`, the inhibition is -8.98%.
Turning to `O=C(NCCNC(=O)c1ccccc1F)c1ccccn1`, the inhibition was -7.82%.
As to `C/C(=N/NC(=O)c1ccccn1)c1ccc(O)cc1`, the inhibition is -1.61%.
`C/C(=N\NC(=O)c1ccccc1OCc1ccc(F)cc1)c1ccccn1`: the inhibition is -7.95%.
With `COc1cccc2cc(CC(=O)c3ccccc3)c(=O)oc12`, the inhibition is -8.03%.
Under `COc1ccc(-c2oc(=O)c3cc(OC)c(OC)cc3c2C#CCCCO)cc1` stands 6.01%.
As for `COc1ccc(CCNC(=O)CCCCCN2C(=O)c3ccccc3C2=O)cc1OC`, the inhibition was -8.38%.
For the compound `Cc1cc(OCC(=O)NCc2ccncc2)c2c3c(c(=O)oc2c1)CCCC3`, the inhibition is -0.56%.
Turning to `NC(=O)C1CCCc2c1n(Cc1ccccc1)c1ccccc21` (configuration not stated), the inhibition was 1.35%.
On to `CN(c1ccc(OCC(=O)OCC(=O)Nc2ccc(OC(F)F)cc2)cc1)S(=O)(=O)c1cccs1`, for which the inhibition was -3.07%.
For the compound `Cn1c(C(=O)NCCCN2CCN(c3ccccc3F)CC2)cc2c(=O)n(C)c3ccccc3c21`, the inhibition was 2.56%.
As for `Cc1sc2ncnc(Nc3ccccc3)c2c1C`, the inhibition is 1.18%.
In the case of `C/C(=N\Nc1ccc(Cl)cc1)c1ccccn1`, the inhibition is -19.3%.
`C/C(=N/NC(=O)c1ccccn1)c1c[nH]c2ccccc12`: the inhibition was 9.32%.
As for `C/C(=N/NC(=O)c1ccccn1)c1ccncc1`, the figure is 19.9%.
As for `O=C(N/N=C(\c1ccccc1)c1ccccn1)c1ccccc1Cl`, the inhibition was 7.83%.
In the case of `C/C(=N\Nc1ncc(Cl)cc1Cl)c1ccc(C#N)cc1`, the inhibition was -7.31%.
For the compound `Cc1sc2ncnc(N/N=C/c3ccccc3O)c2c1C`, the inhibition was 12.5%.
Regarding `C/C(=N/NC(=O)c1ccncc1)c1c[nH]c2ccccc12`, the inhibition was 3.5%.
As to `Nc1cc(N)nc(SCC(=O)NCc2ccco2)n1`, the inhibition is 0.81%.
On to `CN(C(=O)Oc1ccc([N+](=O)[O-])cc1)c1ccccc1`, for which the inhibition is 5.58%.
With `COCCn1c(=O)[nH]c2cc(C(=O)N3CCN(c4cccc(C(F)(F)F)c4)CC3)ccc2c1=O`, the inhibition is 4.36%.
`O=C1NC2NC(=O)N(C(Cc3ccccc3)C(=O)O)C2N1` (configuration not stated): the inhibition is 7.19%.
In the case of `C/C(=N\Nc1ccc(Cl)c(C(=O)O)c1)c1ccccn1`, the inhibition is -11.6%.
`Clc1ccccc1N=Nc1ccccn1`: the inhibition is 2.66%.
As for `COc1ccc(C(=O)COC(=O)c2ccccn2)cc1OC`, the figure is 2.06%; as for `O=C(COC(=O)c1ccccn1)c1ccc(Br)cc1`, 13.3%.
Turning to `O=C1CC(=C(c2ccccc2)c2ccccc2)C(=O)N1CCCCN1CCN(c2ccccc2)CC1`, the inhibition is 0.53%.
As for `COc1cc(/C=C/C(=O)Nc2cccc(S(=O)(=O)N3CCOCC3)c2)ccc1OCC#N`, the inhibition is -0.73%.
